Screens deposited in PubChem by National Center for Advancing Translational Sciences (NCATS).
Hits are enriched below; roughly 21% of the tested compounds scored in any of these assays.
D3 antag: antagonists of human D3 dopamine receptor; P35462; D3R cells, DiscoveRx beta-arrestin luminescence, antagonist mode; active compounds read low; max response, negative = inhibition, %; 360,000 compounds, 2.5% hits; AID 652054; in the data active = max response below about -50%; inconclusive = no clear call, values can overlap the other calls
Target sequence (P35462 whole entry, looked up): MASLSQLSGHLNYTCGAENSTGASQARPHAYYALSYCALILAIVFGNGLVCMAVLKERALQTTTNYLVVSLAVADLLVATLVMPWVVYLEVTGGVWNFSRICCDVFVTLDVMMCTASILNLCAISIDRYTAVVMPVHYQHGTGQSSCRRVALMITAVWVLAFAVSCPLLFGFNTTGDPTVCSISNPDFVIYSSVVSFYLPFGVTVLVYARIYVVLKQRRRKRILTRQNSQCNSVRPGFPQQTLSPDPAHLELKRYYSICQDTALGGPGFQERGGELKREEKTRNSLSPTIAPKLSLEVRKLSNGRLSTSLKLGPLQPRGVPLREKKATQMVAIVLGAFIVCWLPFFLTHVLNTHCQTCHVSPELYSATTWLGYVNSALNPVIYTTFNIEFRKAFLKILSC
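Cells plated overnight at 1500 cells/well, then exposed to library compounds with dopamine controls for 90 minutes at 37 degrees C. DiscoveRx reagent added for 30–60 minutes at room temperature; luminescence read, quantitative HTS format.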
IL1B secr inh: inflammasome signaling inhibition, IL-1 beta readout | THP-1 LPS/ATP IL-1B secretion, AlphaLISA, 16 h; active compounds read low | activity change, % at 57.5 µM | 360,000 compounds, 4.7% hits; in the data active = activity change below about -50%; inconclusive = mostly about -30% to -49%
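Secreted IL-1B measured by AlphaLISA bead assay after 16 h compound exposure of THP-1 cells; compounds (final up to 57.5 uM) added 1 h before LPS (250 ng/mL) and ATP (1.25 mM) stimulation; lower signal means less secretion.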
ClpP mod: qHTS Assay for Activators of ClpP; ATP-dependent Clp protease proteolytic subunit (Bacillus subtilis (strain 168)), P80244; 340,000 compounds, 1.9% hits; Potency, µM (doses to about 57.5 µM); purified B. subtilis ClpP, FRET peptide cleavage, 20 min; active = well fitted falling curve with a large enough effect; inconclusive = small, poorly fitted or top-dose-only effect; inactive = no such curve, though single readings can be large or run the other way; note: the source files actives as falling curves though it sought activators and does not explain the sign; nearly all actives have a fitted effect of over 65% in size
Target sequence (P80244 whole entry, looked up): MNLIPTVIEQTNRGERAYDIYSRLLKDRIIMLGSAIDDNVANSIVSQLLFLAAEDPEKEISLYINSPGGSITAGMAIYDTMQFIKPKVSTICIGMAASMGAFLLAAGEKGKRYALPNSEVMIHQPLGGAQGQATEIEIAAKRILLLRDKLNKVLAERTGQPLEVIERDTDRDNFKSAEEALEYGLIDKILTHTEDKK
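ClpP 10 microg/mL final, pH 8 Tris/KCl buffer with BSA, glycerol, Tween-20; compound pinned in; FRET-FV substrate; RT 20 min; Ex320/Em430; ΔFRET vs ADEP 5.8 microM, DMSO, no enzyme.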
TDP1 cell noCPT: qHTS for Inhibitors of human tyrosyl-DNA phosphodiesterase 1 (TDP1): qHTS in cells in absence of CPT | DT40 Tdp1-/- hTDP1 cells, no CPT, ATP luminescence, 48 h | Potency, µM (series often up to 46.2 µM), actives largely listed as inhibitors | 420,000 compounds, 15% hits | AID 686978, 2013; note: nearly all actives have a fitted effect of over 55% in size
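Luminescent ATP content (CellTiter-Glo) served as the growth readout. Knockout chicken DT40 cells expressing human TDP1 were exposed to compounds without camptothecin for a minimum 48 hr at 37 °C.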
TDP1 cell CPT: growth inhibition of DT40 Tdp1-/-;hTDP1 cells with camptothecin (screen for TDP1 inhibitors). 420,000 compounds, 12% hits. chicken DT40 Tdp1-/-;hTDP1 cells + 20 nM CPT, ATP luminescence, 48 h. Potency, µM (doses to about 46.2 µM), usual class: inhibitors. AID 686979; note: nearly all actives have a fitted effect of over 55% in size
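Chicken DT40 Tdp1-/- cells complemented with human TDP1, 400 cells/well, exposed to compounds plus 20 nM camptothecin for at least 48 h at 37 C; viability read as ATP content by CellTiter-Glo luminescence.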
DRD3 agonist: D3 dopamine receptor (human) agonism | P35462 | D3R DiscoveRx beta-arrestin cells, luminescence, 90 min | max activation, % | 410,000 compounds, 0.58% hits | AID 652048; in the data active = max activation above about 30%
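Agonist-mode cell screen: cells plated at 1500/well and incubated overnight at 37 °C, then exposed to library compounds for 90 min at 37 °C. Detection reagent was added for 30–60 min at room temperature, and luminescence was read.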
Numbers stand for hits; . = inactive; ? = inconclusive; / = no result shown. Unless noted, calls come from the whole dose curve; as a rule, active = well fitted inhibition curve with a large enough effect; inconclusive = small, poorly fitted or top-dose-only effect; inactive = flat fitted curve, though single readings scatter.

SMILES	D3 antag	IL1B secr inh	ClpP mod	TDP1 cell noCPT	TDP1 cell CPT	DRD3 agonist
Cc1cc(Cl)ccc1OCC(=O)NCCCn1ccnc1	.	.	.	.	.	.
CCOC(=O)C1CCCN(C(=O)c2c(C)nn(-c3ccc(F)cc3)c2-n2cccc2)C1 (configuration not stated)	/	/	.	/	/	.
O=C(CN1CCCC1)Nc1cc(C(F)(F)F)ccc1Cl	.	.	.	.	.	.
O=C(C1CC1)N1CCc2cc(Br)c(S(=O)(=O)N3CCCCCC3)cc21	.	.	/	?	16µM	.
Cn1c(SCC(=O)O)nc2sc3c(c2c1=O)CCC3	.	.	.	.	.	.
COc1ccc(-n2c(C)cc(C3=NNC(=NC4CC4)SC3)c2C)cc1	.	?	/	23.1µM	?	.
Cc1nc(-c2ccc(Cl)cc2)sc1CCNC(=O)c1ccco1	/	/	.	18.4µM	20.6µM	.
Cc1cccc(C(=O)NCCN2CCCC2)c1	-66	.	.	.	.	.
Cc1cccc(C(=O)c2c(N)sc3c2CCC(C)C3)c1 (configuration not stated)	.	.	.	?	?	.
Cc1ccc(S(=O)(=O)N2CCN(c3nn(C)c(=O)n(C)c3=O)CC2)cc1C	.	.	.	?	7.3µM	.
Cc1c(NC(=O)N2CCCCCC2)c(=O)n(-c2ccccc2)n1C	.	.	.	.	.	.
COc1ccc(C(=O)C[n+]2cn(C(F)F)c3ccccc32)c(F)c1	.	?	/	20.6µM	?	.
CSc1nsc(/C=C/Nc2ccc(O)cc2C)c1C#N	-54.9	.	.	?	?	.
O=C(Cc1ccccc1)N1CCC(c2nc(-c3ccc(F)cc3)no2)CC1	.	.	.	?	?	31
Cc1nc(-c2c(C(F)(F)F)noc2-c2ccc(O)cc2O)cs1	.	.	.	?	?	.
Nc1nonc1C(=O)NCCNCc1ccccc1F	/	/	.	/	/	.
CSCCC(C(=O)NC(C)(C)C)n1c(-c2ccc3c(c2)OCO3)nc2ccccc21 (configuration not stated)	.	.	.	21µM	23µM	.
COc1ccccc1Nc1nnc(SCC(=O)NC2CC2)s1	.	.	.	.	.	.
COc1ccc(CN2C(=O)C(NC(=O)c3ccc(C)cc3)(C(F)(F)F)N=C2c2ccccc2)cc1 (configuration not stated)	/	/	.	23µM	23µM	.
COCCNc1ncnc2c1cnn2Cc1ccc(Cl)cc1	.	.	.	?	?	.
c1cc2c3c(cccc3c1)C(N1CCCCCC1)=N2	.	.	.	.	.	.
c1ccc(COc2ccccc2CNC2CCCC2)cc1	?	-70	/	?	?	.
Cc1cccc(NC(=O)CCC(=O)N2CCOCC2)n1	?	.	.	.	.	.
COCCNc1nc2cc(-c3ccccc3OC)sc2c(=O)n1C	.	.	.	13µM	18.4µM	.
CCOC(=O)C1(CCCc2ccccc2)CCN(Cc2nccn2CC)CC1	.	-55	/	?	?	.
SMILES	D3 antag	IL1B secr inh	ClpP mod	TDP1 cell noCPT	TDP1 cell CPT	DRD3 agonist
Fc1ccc(-c2nc3ccc(Cl)cn3c2Cc2cccc(Cl)c2)cc1	.	.	?	?	.	.
Cc1cc(C)c2c(n1)sc1c(=O)n(-c3cc(Cl)ccc3C)nnc12	/	/	.	?	.	.
Cc1noc(C)c1S(=O)(=O)Nc1ccc(O)c2c(=O)cc(-c3ccccc3Cl)oc12	.	.	.	?	.	.
COC(=O)c1cc(CNC(=O)c2ccc(N(C)C)cc2)cc(NC(=O)c2ccccc2Cl)c1	/	/	/	.	.	/
COc1cc2c(cc1OC)C(c1ccccc1C(F)(F)F)CC(=O)N2 (configuration not stated)	.	-52.8	/	?	.	.
COc1ccc(S(=O)(=O)N(C)C[C@H]2Oc3c(NS(=O)(=O)c4ccc(F)cc4)cccc3C(=O)N([C@H](C)CO)C[C@@H]2C)cc1	.	.	.	?	?	.
COc1ccc(Nc2cc(C)nc3ccccc23)cc1	.	?	.	18µM	?	.
CCOC(=O)c1cnc2cc(Cl)c(OC)cc2c1NCC1CCCO1 (configuration not stated)	.	?	?	15µM	?	.
CCCN=C1N(CC)C[C@@H]2[C@@H]3C(=O)N(C)C(=O)[C@@H]3[C@](Cc3ccccc3)(C(=O)OC)N12	.	.	.	.	.	.
Cc1cccc(C)c1NC(=O)Cn1nnc(S(=O)(=O)c2ccccc2)c1N	/	/	.	.	.	.
CCCCNC(=O)[C@@H]1CC=C[C@@H]2CCN(C3CC3)C(=O)[C@@H]21	.	.	.	.	.	.
Cn1cc(C(=O)c2ccc(Cl)cc2Cl)cc1C(=O)N/N=C(\N)COc1ccc(Cl)cc1	.	.	/	?	?	.
COc1ccc(-c2nc(C(=O)Nc3ccc(C(C)=O)cc3)nn2-c2cccc(Cl)c2)cc1	/	/	.	?	?	.
COc1cc(C(=O)Nc2nc3ccc(C)cc3s2)ccc1OCc1c(C)noc1C	.	.	.	18µM	18µM	.
COc1ccc(-c2cc(COc3ccccc3)on2)cc1	.	.	/	?	.	.
CCOc1ccccc1NC(=O)CSc1nc2c(oc3ccccc32)c(=O)n1Cc1ccco1	/	/	.	21µM	16µM	.
C/C(=N\NC(=O)CCC(=O)Nc1ccc(C)c(C)c1)C1CC1	.	.	.	.	.	.
O=C1N(c2ccccc2C(F)(F)F)O[C@]1(c1ccccc1)C1CCCC1	.	.	.	.	.	.
CCCOC(=O)c1cccc(NC(=O)COc2ccc([N+](=O)[O-])cc2)c1	.	.	.	23µM	18µM	.
CN(Cc1ccc(Cl)c(Cl)c1)C(=O)c1cccc(S(=O)(=O)N2CCN(Cc3ccccc3)CC2)c1	.	?	.	21µM	21µM	.
Cc1cccc(C)c1NC(=O)C(C1CC1)n1c(=O)c(-c2cc3ccccc3[nH]2)nc2ccccc21 (configuration not stated)	.	.	.	?	?	.
CCOc1ccc2[nH]c(=O)c(CN(CCN3CCCC3)C(=S)Nc3ccccc3OC)cc2c1	.	-62	/	.	.	.
CCCOC(=O)c1ccc(NC(=O)CCOc2ccccc2)cc1	.	.	.	?	.	.
O=[N+]([O-])c1cccc(COc2ccc(CN3CCOCC3)cc2)c1	.	.	.	16.4µM	?	.
Cc1ccc(-n2c(O)c(C=NCc3ccccn3)c3ccccc3c2=O)cc1C	.	-67	.	26µM	8.2µM	.
